PubChem BioAssay (Tox21)
Results filed as inconclusive are left out. A call without a number means that no potency is given here. The source made the active and inactive calls. Calls follow the shape of the full dose curve.

These compounds were tested against Acetylcholinesterase (Homo sapiens) (UniProt P22303) (assay: Acetylcholinesterase (AChE) small molecule antagonists: enzyme-based qHTS assay (AID 1347397; also: nearly all actives have a fitted effect of over 55% in size)). Conditions: Potency: AChE enzyme activity inhibition; outcome: AChE enzyme activity inhibition; series mostly up to 115 µM.
Sequence of Acetylcholinesterase (Homo sapiens) (P22303 whole entry, looked up): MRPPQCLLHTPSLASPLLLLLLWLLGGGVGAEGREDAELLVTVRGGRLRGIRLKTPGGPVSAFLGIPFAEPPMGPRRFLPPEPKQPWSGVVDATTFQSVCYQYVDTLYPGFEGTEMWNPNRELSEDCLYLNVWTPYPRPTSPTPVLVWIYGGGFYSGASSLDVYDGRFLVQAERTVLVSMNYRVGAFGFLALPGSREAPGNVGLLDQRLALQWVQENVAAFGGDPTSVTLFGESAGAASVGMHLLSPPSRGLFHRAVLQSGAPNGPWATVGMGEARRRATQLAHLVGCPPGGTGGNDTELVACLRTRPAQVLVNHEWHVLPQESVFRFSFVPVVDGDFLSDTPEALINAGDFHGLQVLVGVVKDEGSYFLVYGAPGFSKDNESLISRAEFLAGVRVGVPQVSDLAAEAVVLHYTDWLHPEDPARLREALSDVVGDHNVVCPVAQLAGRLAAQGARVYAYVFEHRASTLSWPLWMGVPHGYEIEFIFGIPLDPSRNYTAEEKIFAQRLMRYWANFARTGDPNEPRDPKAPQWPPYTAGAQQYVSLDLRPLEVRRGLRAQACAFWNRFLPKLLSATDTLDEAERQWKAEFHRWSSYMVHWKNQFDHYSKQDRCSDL
Summary of the method: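 In this quantitative HTS, compounds from the Tox21 10K collection were preincubated 30 min at ambient temperature with recombinant human AChE dispensed at 50 mU/mL. Hydrolysis of acetylthiocholine was then followed for 10 min by DTNB colour development.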
FC(F)(F)c1ccccc1-n1ccnc1 was tested, and the Potency was “inactive”. In the case of O=C(O)Cc1cn(-c2ccccc2)nc1-c1ccc(Cl)cc1, the Potency is reported as “inactive”. For O=C(O)c1ccc(S(=O)(=O)O)cc1C(=O)O, the Potency was “inactive”. With CCCCCC(C)N (stereo not given) the Potency was “inactive”. With C=CCCCCCCCCC(=O)O the Potency was “inactive”. CC(C)c1ccc(C(C)C)cc1 was tested, and the Potency was “inactive”. Cc1cc2c(C(C)C)c(O)c(O)c(C=O)c2c(O)c1-c1c(C)cc2c(C(C)C)c(O)c(O)c(C=O)c2c1O was tested, and the Potency was “inactive”. C[C@@H]1[C@H](O)[C@@H](C)/C=C/C=C\C=C\C=C\C=C\C=C\C=C\[C@H](O[C@@H]2O[C@H](C)[C@@H](O)[C@H](N)[C@@H]2O)C[C@@H]2O[C@](O)(C[C@@H](O)C[C@@H](O)[C@H](O)CC[C@@H](O)C[C@@H](O)CC(=O)O[C@H]1C)C[C@H](O)[C@H]2C(=O)O (stereo in doubt) was tested, and the Potency was “inactive”. Nc1nnnn1-c1ccccc1 was tested, and the Potency was “inactive”. For C/C(Cl)=C/CCl, the Potency was “inactive”. With CCCCCCCCCCCCCCCCCBr the activity change, negative = inhibition was 1.09% [at 23.6 µM] (inactive). With CC(C)NNC(=O)c1ccncc1 the Potency was “inactive”. In the case of C=C(C)C1CC=C(C)C(=O)C1 (stereo not given), the Potency is reported as “inactive”. In the case of C=C(C)C(=O)OCCCCCCOC(=O)C(=C)C, the Potency is reported as “inactive”. With CCOC(=O)c1cccnc1 the Potency was “inactive”. CC(=O)c1ccc(O)cc1 was tested, and the Potency was “inactive”. For CC[C@H](NC(C)C)[C@H](O)c1ccc(O)c2[nH]c(=O)ccc12, the Potency was “inactive”. For ClC/C=C/CCl, the Potency was “inactive”. With C#C[C@]1(O)CC[C@H]2[C@@H]3CCC4=CC(=O)CC[C@@H]4[C@H]3CC[C@@]21CC the Potency was “inactive”. For CCCCCCCCOCCC#N, the Potency was “inactive”. With CC(=O)OCCCc1ccccc1 the Potency was “inactive”. In the case of COc1ccc(C(Cl)=C(c2ccc(OC)cc2)c2ccc(OC)cc2)cc1, the Potency is reported as “inactive”. In the case of CC(=O)c1ccc([N+](=O)[O-])cc1, the Potency is reported as “inactive”. For CCCC(O)C(CC)CO (stereo not given), the Potency was “inactive”. For CCN(CCC#N)c1ccc(N=Nc2c(Cl)cc([N+](=O)[O-])cc2Cl)cc1, the Potency was “inactive”. With C=CCNC(N)=S the Potency was “inactive”. With O=S(=O)(O)C(F)(F)F the Potency was “inactive”. With CC(CN(C)C)C(C)(O)Cc1ccc(Cl)cc1 (stereo not given) the Potency was “inactive”. For COC(=O)/C=C\C(=O)OC, the Potency was “inactive”. In the case of CCOC(=O)C(=O)CCCCCCl, the Potency is reported as “inactive”. For NC(N)=O, the Potency was “inactive”. For O=C[C@H](O)[C@H](O)[C@H](O)CO, the Potency was “inactive”. With Cc1cc(C)nc(NS(=O)(=O)c2ccc(N)cc2)n1 the Potency was “inactive”. For CN1C(CSCC(F)(F)F)Nc2cc(Cl)c(S(N)(=O)=O)cc2S1(=O)=O (stereo not given), the Potency was “inactive”. For C=COCC(C)C, the Potency was “inactive”. CO[C@@]1(NC(=O)CSCC#N)C(=O)N2C(C(=O)O)=C(CSc3nnnn3C)CS[C@@H]21 was tested, and the Potency was “inactive”. With Cc1ccc(C)c([N+](=O)[O-])c1 the Potency was “inactive”. For OCC1CC2CC1C1CCC(CO)C21 (stereo not given), the Potency was “inactive”. With CC(=O)O[C@]1(C(C)=O)CC[C@H]2[C@@H]3C=C(C)C4=CC(=O)CC[C@]4(C)[C@H]3CC[C@@]21C the Potency was “inactive”. In the case of O=C[C@@H](O)[C@H](O)[C@H](O)CO, the Potency is reported as “inactive”.

These compounds were tested against Acetylcholinesterase (Homo sapiens) (UniProt P22303) (assay: Acetylcholinesterase (AChE) small molecule antagonists: fluorescence cell-based qHTS assay (AID 1347398; also: nearly all actives have a fitted effect of over 50% in size)). Conditions: SH-SY5Y cells; Potency: AChE activity; outcome: AChE activity; series mostly up to 115 µM.
Summary of the method: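 Cells (SH-SY5Y) attached overnight, were dosed with compound or DMSO vehicle for 30 min at 37 C, and then incubated 40 min at room temperature with acetylthiocholine and Thiolite Green; green fluorescence indexed AChE activity.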
In the case of FC(F)(F)c1ccccc1-n1ccnc1, the Potency is reported as “inactive”. O=C(O)Cc1cn(-c2ccccc2)nc1-c1ccc(Cl)cc1 was tested, and the Potency was “inactive”. With O=C(O)c1ccc(S(=O)(=O)O)cc1C(=O)O the Potency was “inactive”. In the case of CCCCCC(C)N (stereo not given), the Potency is reported as “inactive”. C=CCCCCCCCCC(=O)O was tested, and the Potency was “inactive”. CC(C)c1ccc(C(C)C)cc1 was tested, and the Potency was “inactive”. For Cc1cc2c(C(C)C)c(O)c(O)c(C=O)c2c(O)c1-c1c(C)cc2c(C(C)C)c(O)c(O)c(C=O)c2c1O, the Potency was “inactive”. C[C@@H]1[C@H](O)[C@@H](C)/C=C/C=C\C=C\C=C\C=C\C=C\C=C\[C@H](O[C@@H]2O[C@H](C)[C@@H](O)[C@H](N)[C@@H]2O)C[C@@H]2O[C@](O)(C[C@@H](O)C[C@@H](O)[C@H](O)CC[C@@H](O)C[C@@H](O)CC(=O)O[C@H]1C)C[C@H](O)[C@H]2C(=O)O (stereo in doubt) was tested, and the Potency was “inactive”. In the case of Nc1nnnn1-c1ccccc1, the Potency is reported as “inactive”. For C/C(Cl)=C/CCl, the Potency was “inactive”. With CCCCCCCCCCCCCCCCCBr the activity change, negative = inhibition was -1.4% [at 23.8 µM] (inactive). With CC(C)NNC(=O)c1ccncc1 the Potency was “inactive”. C=C(C)C1CC=C(C)C(=O)C1 (stereo not given) was tested, and the Potency was “inactive”. C=C(C)C(=O)OCCCCCCOC(=O)C(=C)C was tested, and the Potency was “inactive”. CCOC(=O)c1cccnc1 was tested, and the Potency was “inactive”. In the case of CC(=O)c1ccc(O)cc1, the Potency is reported as “inactive”. With CC[C@H](NC(C)C)[C@H](O)c1ccc(O)c2[nH]c(=O)ccc12 the Potency was “inactive”. ClC/C=C/CCl was tested, and the Potency was “inactive”. C#C[C@]1(O)CC[C@H]2[C@@H]3CCC4=CC(=O)CC[C@@H]4[C@H]3CC[C@@]21CC was tested, and the Potency was “inactive”. With CCCCCCCCOCCC#N the Potency was “inactive”. CC(=O)OCCCc1ccccc1 was tested, and the Potency was “inactive”. In the case of COc1ccc(C(Cl)=C(c2ccc(OC)cc2)c2ccc(OC)cc2)cc1, the Potency is reported as “inactive”. For CC(=O)c1ccc([N+](=O)[O-])cc1, the Potency was “inactive”. With CCCC(O)C(CC)CO (stereo not given) the Potency was “inactive”. In the case of CCN(CCC#N)c1ccc(N=Nc2c(Cl)cc([N+](=O)[O-])cc2Cl)cc1, the Potency is reported as “inactive”. For C=CCNC(N)=S, the Potency was “inactive”. For O=S(=O)(O)C(F)(F)F, the Potency was “inactive”. In the case of CC(CN(C)C)C(C)(O)Cc1ccc(Cl)cc1 (stereo not given), the Potency is reported as “inactive”. COC(=O)/C=C\C(=O)OC was tested, and the Potency was “inactive”. In the case of CCOC(=O)C(=O)CCCCCCl, the Potency is reported as “inactive”. NC(N)=O was tested, and the Potency was “inactive”. With O=C[C@H](O)[C@H](O)[C@H](O)CO the Potency was “inactive”. With Cc1cc(C)nc(NS(=O)(=O)c2ccc(N)cc2)n1 the Potency was “inactive”. With CN1C(CSCC(F)(F)F)Nc2cc(Cl)c(S(N)(=O)=O)cc2S1(=O)=O (stereo not given) the Potency was “inactive”. C=COCC(C)C was tested, and the Potency was “inactive”. With CO[C@@]1(NC(=O)CSCC#N)C(=O)N2C(C(=O)O)=C(CSc3nnnn3C)CS[C@@H]21 the Potency was “inactive”. For Cc1ccc(C)c([N+](=O)[O-])c1, the Potency was “inactive”. For OCC1CC2CC1C1CCC(CO)C21 (stereo not given), the Potency was “inactive”. With CC(=O)O[C@]1(C(C)=O)CC[C@H]2[C@@H]3C=C(C)C4=CC(=O)CC[C@]4(C)[C@H]3CC[C@@]21C the Potency was “inactive”. In the case of O=C[C@@H](O)[C@H](O)[C@H](O)CO, the Potency is reported as “inactive”.
